Measurements reported in PubChem BioAssay (NCATS).
Inconclusive results are not listed. Calls of active or inactive are those of the source. The call rests on the fitted dose curve; in most records, active means well fitted curve in either direction with a large enough effect (not every such curve was filed as active); inconclusive means small, poorly fitted or top-dose-only effect, or another doubt; inactive means flat fitted curve, though single readings scatter.

target: Mitogen-activated protein kinase 10 (Mus musculus) (UniProt Q61831); assay: JNK3 AlphaScreen Assay (AID 530); conditions: JNK3 lysate, c-Jun phosphorylation; series mostly up to 25.6 µM;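 further: kinase came from lysate of stimulated human HepG2 cells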
Description: NIH Chemical Genomics Center [NCGC]
NIH Molecular Libraries Screening Centers Network [MLSCN]
The c-jun N-terminal kinase (JNK) family are serine/threonine protein kinases that phosphorylate c-jun, a component of the transcription factor […] (AP-1). JNK kinases are members of the mitogen-activated protein kinase family including the extracellular regulated kinases and p38 kinases. Three JNK genes (JNK 1, 2, and 3) have been identified in humans so far. JNK1 and JNK2 have a broad distribution and JNK3 is primarily found in neuronal tissues and cardiac myocytes.
JNK3 has been under consideration as a target for the treatment of neurodegenerative disorders. […] JNK pathway is also involved in pathological process in a mouse model of Parkinson's disease (Xia et al., 2001).
Given these potential tissue distributions and links to neuroprotection, JNK3 inhibitors should provide useful investigational tools to study the role of this kinase in several diseases including, arthritis, stroke, myocardial infarction, ischemic injury and Parkinson's disease.
A homogeneous AlphaScreen is developed to measure the activity of JNK3. AlphaScreen is a two bead-based proximity-dependent chemical energy transfer luminescent assay platform. The phosphorylation of a biotinylated c-jun substrate by JNK3 can be detected with an antibody raised against phosphorylated c-jun. This process brings streptavidin donor beads and Protein-A acceptor beads to within a proximity range of <200 nm, and subsequently lead a chemical luminescent reaction upon exciting donor beads with 680 nm laser excitation light. Inhibition of JNK3 activity by small molecules and subsequent decrease in the antibody binding to biotinylated c-jun could attenuate or abolish this chemical luminescent reaction.
Yang DD, Kuan CY, Whitmarsh AJ, Rincon M, Zheng TS, Davis RJ, Rakic P and Flavell RA (1997) Absence of excitotoxicity-induced apoptosis in the hippocampus of mice lacking the Jnk3 gene. Nature 389:865-870. [PMID: 9349820]
Herdegen T, Claret FX, Kallunki T, Martin-Villalba A, Winter C, Hunter T, and Karin M (1998) Lasting N-terminal phosphorylation of c-Jun and activation of c-Jun N-terminal kinases after neuronal injury. J.Neurosci. 18:5124-5135. [PMID: 9651196]
Xia XG, Harding T, Weller M, Bieneman A, Uney JB and Schulz JB (2001) Gene transfer of the JNK interacting protein-1 protects dopaminergic neurons in the MPTP model of Parkinson's disease. Proc.Natl.Acad.Sci.U.S.A. 98:10433-10438.
NCGC Assay Protocol Summary:
GST-cJun (1-79) (Stratagene, La Jolla CA, #205145) was biotnylated by PerkinElmer (PerkinElmer-BioSignalInc. Montreal, Canada) and was detectable by the streptavidin Donor beads. Anti-(phospho)cJun (Ser73) antibody was from UpState (Charlottesvilles, VA, #06-659). JNK3-containing lysates were generated from HepG2 cells and pre-activated by interleukin1-beta and tumor necrosis factor alpha. All reagents were stored at -20 C before using. Phosphorylated biotinylated-GST-cJun was recognized by Anti-(phospho)cJun (Ser73) antibody and this process brings acceptor and donor beads together. Therefore JNK3 phosphorylation of cJun can be measured by Alpha reading by EnVision (PerkinElmer, Boston, MA).
The composition of kinase buffer was (in mM) 20 tris- HCl (pH 7.6) 10 MgCl2, 1 DTT, and 0.1 Na3VO4 and 0.01% Tween-20. Beads were diluted in detection buffer containing (in mM) 20 tris-HCl (pH 7.7), 20 NaCl and 80 EDTA and 0.3% BSA. The assay was performed at room temperature. All compounds were screened as titrations from 0.6 nM to 46 uM final concentration. The assay was performed in 1536-well format (white solid bottom and untreated) as follows:
Sequence,Parameter,Value,Description
1,Reagent,3 uL,Biotin-GST-cJun, Anti-(phospho)cJun and pre-activated JNK3-containing lysates
2,Compound,23 nL,Final concentration was 0.6nM to 46uM
3,Time,15 minutes,Room Temperature
4,Reagent,1 uL,ATP final concentration 10uM
6,Reagent,0.5 uL,2ng/well bead mixture
[…]

Potency, inactive:
CCN[C@@H]1CN(CCCOC)S(=O)(=O)c2sc(S(N)(=O)=O)cc21
C[C@@H]1[C@H](C)CC[C@@]2(C(=O)O)CC[C@]3(C)C(=CC[C@H]4[C@@]5(C)CC[C@@H](O)C(C)(C)[C@@H]5CC[C@@]43C)[C@@H]12
CC(=O)[C@@]1(O)CC[C@H]2[C@H]3C[C@@H](C)C4=CC(=O)C=C[C@]4(C)[C@@]3(F)[C@@H](O)C[C@]21C
Cc1noc(C)c1-c1nc(Nc2ccncc2)c2ccccc2n1
CC[C@H](CO)NCCN[C@@H](CC)CO
Cc1c(C)c2c(c(C)c1O)CC[C@@](C)(C(=O)O)O2
O=C(O)COCCN1CCN([C@@H](c2ccccc2)c2ccc(Cl)cc2)CC1
CC[C@@H]1OC(=O)[C@H](C)[C@H](O[C@@H]2C[C@](C)(OC)[C@H](O)[C@H](C)O2)[C@H](C)[C@H](O[C@@H]2O[C@@H](C)C[C@@H](N(C)C)[C@@H]2O)[C@](C)(O)C[C@H](C)C(=NOCOCCOC)[C@H](C)[C@H](O)[C@]1(C)O
NC(=O)c1cc[n+](CC2=C(C(=O)[O-])N3C(=O)[C@@H](NC(=O)Cc4cccs4)[C@@H]3SC2)cc1
Cc1ccccc1OC[C@H](O)CO
COc1cc2c(cc1OC)-c1cc3ccc(OC)c(OC)c3c[n+]1CC2
CC1=CC(=O)C2=C(C)CC[C@@H]3[C@@H](OC(=O)[C@H]3C)[C@H]12
CC(=O)O[C@]1(C(C)=O)CC[C@@H]2[C@@H]3C=C(C)C4=CC(=O)CC[C@@]4(C)[C@H]3CC[C@]21C
Cn1nnnc1SCC1=C(C(=O)O)N2C(=O)[C@@H](NC(=O)[C@@H](O)c3ccccc3)[C@@H]2SC1
C[C@H]1[C@@H](O)[C@@H](C)\C=C/C=C\C=C/C=C\C=C/C=C\C=C/[C@@H](O[C@H]2O[C@@H](C)[C@@H](O)[C@@H](N)[C@@H]2O)C[C@@H]2O[C@](O)(C[C@@H](O)C[C@@H](O)[C@@H](O)CC[C@@H](O)C[C@@H](O)CC(=O)O[C@H]1C)C[C@@H](O)[C@H]2C(=O)O (stereo in doubt)
C[C@H](CCC(=O)NCC(=O)O)[C@H]1CC[C@H]2[C@H]3[C@@H](C[C@@H](O)[C@]12C)[C@]1(C)CC[C@H](O)C[C@@H]1C[C@@H]3O
COc1ccc(-c2cc(=O)c3c(O)cc(O)cc3o2)cc1
CC(=O)N[C@H](CS)C(=O)O
C[C@@]12C=CC(=O)C=C1CC[C@H]1[C@H]3CC[C@](O)(C(=O)CO)[C@]3(C)CC(=O)[C@@H]12
NCC[C@H](O)C(=O)N[C@H]1C[C@@H](N)[C@@H](O[C@H]2O[C@@H](CN)[C@@H](O)[C@@H](O)[C@@H]2O)[C@@H](O)[C@@H]1O[C@H]1O[C@@H](CO)[C@@H](O)[C@@H](N)[C@@H]1O
CC(=O)O[C@H]1C[C@@]2(C)[C@H](C[C@@H](O)[C@H]3[C@@]4(C)CC[C@@H](O)[C@@H](C)[C@H]4CC[C@@]32C)C1=C(CCC=C(C)C)C(=O)O
O=C(Nc1ccccc1)OC[C@H](CN1CCCCC1)OC(=O)Nc1ccccc1
CNCCC=C1c2ccccc2C=Cc2ccccc21
COc1ccc(OC)c([C@H](O)CNC(=O)CN)c1
C[C@@]12CC[C@@H]3c4ccc(O)cc4CC[C@H]3[C@H]1C[C@@H](O)[C@H]2O
CC(=O)[C@@H]1CC[C@@H]2[C@@H]3C[C@H](C)C4=CC(=O)CC[C@@]4(C)[C@H]3[C@H](O)C[C@]21C
CN(C)CCCO[C@H]1[C@@H]2OC(C)(C)O[C@@H]2O[C@@H]1[C@H](O)CO
C=N[C@H](C(=O)N[C@@H]1C(=O)N2[C@@H]1SC(C)(C)[C@@H]2C(=O)O)c1ccccc1
NS(=O)(=O)c1cc2c(cc1Cl)N[C@@H](CC1CCCC1)NS2(=O)=O
COc1ccc2c3c([nH]c2c1)[C@@H]1C[C@@H]2[C@@H](C[C@H](O)[C@H](OC)[C@H]2C(=O)O)CN1CC3
CC1(C)[C@@H](OC(=O)CCC(=O)O)CC[C@@]2(C)[C@H]1CC[C@@]1(C)[C@H]2C(=O)C=C2[C@H]3C[C@](C)(C(=O)O)CC[C@]3(C)CC[C@@]21C
C[C@@H](CNC1CCCCC1)OC(=O)c1ccccc1
O=C(O)c1cc2ccccc2c(Cc2cc3ccccc3c(C(=O)O)c2O)c1O (tested in a mixture with another compound)
Cc1onc(-c2c(F)cccc2Cl)c1C(=O)N[C@H]1C(=O)N2[C@H]1SC(C)(C)[C@H]2C(=O)O
COc1cc(N)c(Cl)cc1C(=O)N[C@H]1CCN(CCCOc2ccc(F)cc2)C[C@H]1OC
O=C(OC[C@@H](O)CO)c1ccccc1Nc1ccnc2cc(Cl)ccc12
CC[C@H](CC[C@H](C)[C@@H]1CC[C@@H]2[C@H]3CC=C4C[C@@H](O)CC[C@]4(C)[C@H]3CC[C@]21C)C(C)C
C=CCO[C@@H](Cn1ccnc1)c1ccc(Cl)cc1Cl
CC(C)NC[C@H]1CCc2cc(CO)c([N+](=O)[O-])cc2N1
O=C1C=CC(=O)c2c1ccc1c2ccc2ccccc21
